These results are taken from PubChem BioAssay (NCI).

About 83,000 compounds went through this panel and 20% of them were active in at least one assay; those are over-represented in the sample as a whole.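 Plates (96-well) were seeded with cells, treated with compound at one concentration, and incubated for 48 hours before percent growth was determined.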 A number with no mark means an inactive call. Calls of active or inactive are those of the source. How the source made its calls: active means growth percent below 10; inactive means the rest.

This experiment relates to MDA-MB-468 breast. As to the kind of experiment: NCI-60 one-dose screen, 48 h (100 = growth as untreated, 0 = no growth, -100 = all killed). The settings on record: 10 µM unless noted.
For `N#Cc1c(NC(=O)c2ccccc2)sc2c1CCC(=O)C2`, the growth was -9.47% (active).

For the compound `Fc1ccc(-c2cc3nc(C(Cl)Cl)nc(-c4ccco4)n3n2)cc1`, the growth is -43.6% (active).

Take `Cc1ccc(-c2nc3ccc(Cl)cc3c(=O)n2N2C(=O)CSC2c2ccccc2Cl)cc1` (stereo unspecified): the growth was 107%.

With `Cc1nc2sc(C(=O)Nc3cccc4ccccc34)c(N)c2cc1C(C)O` (stereo unspecified), the growth is 25.3%.

With `Oc1ccc(CN(Cc2ccc(C(F)(F)F)cc2)Cc2ccc(O)c3ncccc23)c2cccnc12`, the growth was 4.04% (active).

With `C=CCN=c1sc2c(n1NC(=O)c1cc3ccc1CCc1ccc(cc1)CC3)C(=O)c1ccccc1C2=O`, the growth was -30.1% (active).

Consider `CCOC(=O)c1nn(C2CCCCO2)c2ccc(NC(=O)Cn3nnc4ccccc43)cc12` (stereo unspecified), for which the growth is 105%.

For the compound `O=C(c1ccccc1)c1c(/C=C/c2ccccc2)c2ccccc2[nH]c1=O`, the growth was 94.5%.

For `Cc1cc(O)c2c(c1)C(=O)c1cc(O)cc(O)c1C2=O`, the growth was 73.2%.

Consider `CCN(CCCCCCCCCCN1CC(=O)N(CCCCCCCCCCN(CC)Cc2ccccc2OC)CC1=O)Cc1ccccc1OC`, for which the growth is -87.8% (active).

For `O=CCCCC(O)C=O` (stereo unspecified), the growth is 98.9%.

As for `CCN(CC)CCCC(C)Nc1nc(-c2ccc(OC)cc2)nc2cc(Cl)ccc12` (stereo unspecified), the growth was 34.8%.

For `CC1=C/C(O)CC(=O)Cc2nc(co2)C(=O)N2CCC=C2C(=O)OC(C(C)C)C(C)/C=C\C(=O)NC/C=C\1` (stereo unspecified), the growth was 54.5%.

Consider `CNC(=O)c1cc(Oc2ccc3nc(NC(=O)Nc4ccc(Cl)cc4)sc3c2)ccn1`, for which the growth was 55.1%.

Consider `COc1ccc(-c2[nH]ncc2-c2cc3c(c(OC)c2)OCC(=O)N3)cc1`, for which the growth was -6.47% (active).

On to `O=C(O)CC1=CCCCC1`, for which the growth was 102%.

`Cc1ccc(C(=O)NN2C(=O)/C(=C/C=C/c3ccco3)SC2=S)cc1`: the growth was 71%.

Turning to `CC(C)CC(NC(=O)OCC1c2ccccc2-c2ccccc21)C(=O)O` (stereo unspecified), the growth is 103%.

Take `O=C1NC(=O)/C(=C/c2ccc(Cl)cc2Cl)N1`: the growth was 130%.

For the compound `Clc1ccc2c(NCCN3CCN(c4ccnc(N5CCCC5)n4)CC3)ccnc2c1`, the growth is -4.71% (active).

Take `OCCNc1nc(NCCO)nc(Nc2ccc(C3=NN(c4cc(Cl)cc(Cl)c4)C(c4ccccc4)C3)cc2)n1` (stereo unspecified): the growth is 73.5%.

As for `CCc1cccc2c1S/C(=C/c1ccc(OC)cc1)C2=O`, the growth is 27.3%.

For the compound `CN(C)c1ccc(/C=N/NC(=O)COc2cc(=O)n(C)c3ccccc23)cc1`, the growth is 105%.

For `CN(CCC#N)C(=O)Nc1ccccc1`, the growth is 109%.

`COc1ccc(OC)c(-c2nc(SCC(=O)c3ccc(Br)cc3)nc(Nc3ccc(S(N)(=O)=O)cc3)c2C#N)c1`: the growth is 43.9%.

In the case of `O=C(CCCCCCNC(=O)C(O)(O)C(F)(F)F)Nc1ncc(-c2ccc(Br)cc2)s1`, the growth is -35.8% (active).
